# Calls of active or inactive are those of the source. Unless noted, how the calls were made is not given here.
# What was measured:
# [1] = compounds binding Alexa647 anti-His antibody – biochemical, small-molecule microarray, 635 nm fluorescence, artefact control for SMM control protein annotation, primary screen (AID 1128); conditions: higher = more signal;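 further: score merges feature fluorescence with signal-to-noise for each printed compound spot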
# [2] = tested on: Human papillomavirus type 1a E7 protein (residues 1-88); test: HPV1a E7 small-molecule binders, primary screen, biochemical, small-molecule microarray, residues 1-88, 635 nm (AID 1129); conditions: small-molecule microarray binding, fluorescence 635 nm; higher = more signal
# [3] = biological target: Focal adhesion kinase 1 (Homo sapiens) (UniProt Q05397); test: PTK2 protein binding on printed compound slides – biochemical, small-molecule microarray, 635/667 nm fluorescence, BSA, DTT, primary screen (AID 1130); conditions: 635 nm fluorescence, higher = more signal;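 further: composite of spot emission at 667 nm and signal to noise over triplicate slides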
# [4] = tested on: Fibrinogen (Alexa647-labelled); test: Alexa647-fibrinogen binding to printed small molecules – biochemical, small-molecule microarray, 635/667 nm fluorescence, artefact control for SMM control-protein annotation, profiling panel (AID 1131); conditions: fibrinogen-A647 binding fluorescence, higher = more signal;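 further: z-score merges 667 nm fluorescence with per-spot signal-to-noise over triplicate slides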
# [5] = biological target: Follistatin (Homo sapiens) (UniProt P19883); test: FST protein binding to printed compounds – biochemical, small-molecule microarray, 635/667 nm fluorescence, primary screen (AID 1132); conditions: 635 nm fluorescence, higher = more signal
# [6] = biological target: Fibroblast growth factor 2 (Homo sapiens) (UniProt P09038); test: basic fibroblast growth factor binding to printed compounds – biochemical, small-molecule microarray, 635/667 nm fluorescence, primary screen (AID 1133); conditions: FGF2, fluorescence 635/667, higher = more signal
# [7] = JC-1 mitochondrial potential readout, lung cancer cells – cell-based, A549, JC-1 fluorescence, basal, 24 h, 100 nL, profiling panel (AID 1138); conditions: higher = more signal;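 further: A549 lung adenocarcinoma cells under basal conditions with no added stimulus; test concentration not given here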
# Lefty1 = Lefty1 protein binding to printed compounds – biochemical, small-molecule microarray, 635/667 nm fluorescence, primary screen (AID 1139); conditions: fluorescence 635/667, higher = more signal
# [8] = tested on: wheat germ agglutinin (Triticum aestivum), Alexa647-labelled; test: Alexa647-WGA lectin binding to printed small molecules – biochemical, small-molecule microarray, 635/667 nm fluorescence, artefact control for SMM control-protein annotation, profiling panel (AID 1140); conditions: WGA-A647 binding, 635 nm fluorescence, higher = more signal;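 further: score merges 667 nm feature emission with signal to noise over triplicate slides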
# [9] = biological target: Luciferin 4-monooxygenase (Photinus pyralis) (UniProt P08659); test: inhibition of purified Photinus pyralis luciferase – biochemical, luminescence, purified enzyme, 2006 set, primary screen (AID 1141); conditions: purified firefly luciferase, SteadyGlo luminescence, 30 min; higher = more signal, called active from +8 up or from −8 down;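 further: cell-free assay with purified firefly luciferase at 100 ng per well in PBS; test concentration not given here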
# [10] = tested on: Wnt5a (protein binding on small-molecule microarray); test: small molecules binding Wnt5a protein – biophysical, small-molecule microarray, 635/667 nm fluorescence, primary screen (AID 1142); conditions: 635 nm fluorescence, higher = more signal;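 further: fluorescence read at 667 nm with signal to noise per printed feature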
# [11] = ATP-based viability of Huh7 replicon cells – cell-based, CellTiter-Glo luminescence, basal, 48 h, cytotoxicity control for HCV replication inhibitor project, primary screen (AID 1143); conditions: higher = more signal, called active from +8 up or from −8 down;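 further: Huh7 hepatoma cells carrying a hepatitis C replication reporter with no stimulus; test concentration not given here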
# [12] = Pseudomonas biofilm growth suppression – PAO1 strain, BacTiter-Glo luminescence, LB-PBS, primary screen (AID 1144); conditions: P. aeruginosa PAO1 biofilm, 12 h, higher = more signal
# [13] = basal CRE-LacZ reporter activity in PC12 – cell-based, unstimulated, primary screen (AID 1145); conditions: no forskolin, luminescence, 4.5 h, higher = more signal, called active from +8 up or from −8 down
# [14] = forskolin-driven CRE-LacZ activity in PC12 – cell-based, CRE-LacZ reporter, forskolin-stimulated, primary screen (AID 1146); conditions: luminescence, 4.5 h, higher = more signal, called active from +8 up or from −8 down;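 further: PC12 cells with 6xCRE LacZ reporter stimulated by forskolin 10 µM; beta-galactosidase reporter signal reflecting CREB driven transcription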
# [15] = biological target: Streptavidin (Streptomyces avidinii) (UniProt P22629); test: compounds binding control protein streptavidin – biophysical, small-molecule microarray, 635/667 nm fluorescence, artefact control for SMM compound annotation, primary screen (AID 1147); conditions: higher = more signal;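 further: signal reflects streptavidin binding to arrayed compounds as a control protein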
# [16] = probe aInhba binding on compound microarray – biochemical, small-molecule microarray, 635/667 nm fluorescence, primary screen (AID 1148); conditions: higher = more signal;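 further: score merges 667nm spot fluorescence with signal-to-noise for antibody binding to printed compounds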
# Torsin-1A (Homo sapiens) [17] = biological target: Torsin-1A (Homo sapiens) (UniProt O14656); test: TOR1A wild-type binding on microarray – cell lysate, small-molecule microarray, lysate, 635/667 nm, primary screen (AID 1149); conditions: COS7 hTOR1A-WT lysate, 635 nm fluorescence, higher = more signal
# Torsin-1A (Homo sapiens) [18] = biological target: Torsin-1A (Homo sapiens) (UniProt O14656); test: torsin A mutant lysate binding on microarrays – cell lysate, small-molecule microarray, COS7 lysate, 635/667 nm fluorescence, primary screen (AID 1150); conditions: COS7 hTOR1A mutant lysate, 635 nm fluorescence, higher = more signal;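 further: score pools 667 nm emission and signal to noise measuring lysate protein binding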
# [19] = tested on: Sonic hedgehog protein (Shh); test: Sonic hedgehog microarray binding compounds – biochemical, small-molecule microarray, 635/667 nm fluorescence, primary screen (AID 1151); conditions: 635 nm fluorescence, higher = more signal;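 further: Shh protein binding to compounds spotted on small-molecule microarray slides; score combines spot fluorescence intensity with signal-to-noise across triplicate slides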
# Sequence of Focal adhesion kinase 1 (Homo sapiens) (Q05397 whole entry, looked up): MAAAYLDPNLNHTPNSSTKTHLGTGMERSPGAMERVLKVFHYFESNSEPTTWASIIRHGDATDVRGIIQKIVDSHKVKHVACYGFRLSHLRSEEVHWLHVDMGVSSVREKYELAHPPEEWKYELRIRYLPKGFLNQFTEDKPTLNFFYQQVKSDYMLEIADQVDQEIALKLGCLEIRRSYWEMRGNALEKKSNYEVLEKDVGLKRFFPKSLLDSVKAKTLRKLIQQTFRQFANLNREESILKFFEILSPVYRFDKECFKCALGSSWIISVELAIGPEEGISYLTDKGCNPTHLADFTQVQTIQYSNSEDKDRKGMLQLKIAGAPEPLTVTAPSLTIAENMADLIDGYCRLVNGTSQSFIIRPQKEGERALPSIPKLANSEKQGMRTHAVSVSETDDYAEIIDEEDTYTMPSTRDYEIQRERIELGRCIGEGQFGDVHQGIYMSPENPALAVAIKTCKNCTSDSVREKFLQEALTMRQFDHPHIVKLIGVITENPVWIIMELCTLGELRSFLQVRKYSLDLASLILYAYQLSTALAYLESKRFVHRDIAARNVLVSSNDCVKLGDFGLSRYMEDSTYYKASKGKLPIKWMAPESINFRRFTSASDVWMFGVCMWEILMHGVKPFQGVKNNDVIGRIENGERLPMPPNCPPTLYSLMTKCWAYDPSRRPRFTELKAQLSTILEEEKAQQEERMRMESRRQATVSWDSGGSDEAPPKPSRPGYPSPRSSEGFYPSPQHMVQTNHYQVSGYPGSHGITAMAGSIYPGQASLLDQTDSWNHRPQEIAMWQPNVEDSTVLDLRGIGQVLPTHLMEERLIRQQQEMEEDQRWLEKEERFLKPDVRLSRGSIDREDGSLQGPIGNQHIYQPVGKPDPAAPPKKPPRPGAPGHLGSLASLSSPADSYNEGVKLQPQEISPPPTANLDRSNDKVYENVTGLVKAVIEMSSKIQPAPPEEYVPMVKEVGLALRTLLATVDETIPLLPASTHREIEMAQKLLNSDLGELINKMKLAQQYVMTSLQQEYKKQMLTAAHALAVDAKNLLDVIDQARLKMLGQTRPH
# Sequence of Fibroblast growth factor 2 (Homo sapiens) (P09038 whole entry, looked up): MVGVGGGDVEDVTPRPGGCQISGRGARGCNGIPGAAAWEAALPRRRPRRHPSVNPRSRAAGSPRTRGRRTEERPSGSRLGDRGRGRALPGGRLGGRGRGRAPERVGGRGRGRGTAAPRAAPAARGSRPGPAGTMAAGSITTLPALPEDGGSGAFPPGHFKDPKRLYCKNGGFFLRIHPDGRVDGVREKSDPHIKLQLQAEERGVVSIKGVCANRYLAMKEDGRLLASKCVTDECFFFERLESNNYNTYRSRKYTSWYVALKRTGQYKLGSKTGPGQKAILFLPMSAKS
# Sequence of Luciferin 4-monooxygenase (Photinus pyralis) (P08659 whole entry, looked up): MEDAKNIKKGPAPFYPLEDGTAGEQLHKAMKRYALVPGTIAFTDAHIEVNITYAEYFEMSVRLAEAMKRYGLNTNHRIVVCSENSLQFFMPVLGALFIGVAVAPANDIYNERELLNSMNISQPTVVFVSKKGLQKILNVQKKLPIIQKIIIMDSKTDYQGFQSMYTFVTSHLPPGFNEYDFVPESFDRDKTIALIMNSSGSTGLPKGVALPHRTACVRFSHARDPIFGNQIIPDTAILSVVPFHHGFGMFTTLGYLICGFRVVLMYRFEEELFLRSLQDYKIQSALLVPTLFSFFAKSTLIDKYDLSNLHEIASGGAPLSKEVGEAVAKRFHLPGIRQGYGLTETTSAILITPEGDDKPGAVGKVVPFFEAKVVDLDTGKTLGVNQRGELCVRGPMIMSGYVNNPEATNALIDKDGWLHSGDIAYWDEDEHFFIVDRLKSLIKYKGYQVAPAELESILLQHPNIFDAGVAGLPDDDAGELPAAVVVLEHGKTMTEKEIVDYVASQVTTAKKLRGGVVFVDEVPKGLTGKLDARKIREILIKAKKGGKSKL
# Sequence of Torsin-1A (Homo sapiens) (O14656 whole entry, looked up): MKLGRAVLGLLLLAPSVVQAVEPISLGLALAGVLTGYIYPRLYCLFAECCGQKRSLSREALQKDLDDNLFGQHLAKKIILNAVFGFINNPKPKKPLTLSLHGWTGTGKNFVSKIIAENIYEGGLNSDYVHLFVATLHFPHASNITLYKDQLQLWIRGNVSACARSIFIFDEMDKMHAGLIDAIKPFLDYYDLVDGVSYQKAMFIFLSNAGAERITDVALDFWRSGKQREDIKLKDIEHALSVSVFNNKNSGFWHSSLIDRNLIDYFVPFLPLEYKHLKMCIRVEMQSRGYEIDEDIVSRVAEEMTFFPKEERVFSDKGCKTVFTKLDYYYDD
# Sequence of Follistatin (Homo sapiens) (P19883 whole entry, looked up): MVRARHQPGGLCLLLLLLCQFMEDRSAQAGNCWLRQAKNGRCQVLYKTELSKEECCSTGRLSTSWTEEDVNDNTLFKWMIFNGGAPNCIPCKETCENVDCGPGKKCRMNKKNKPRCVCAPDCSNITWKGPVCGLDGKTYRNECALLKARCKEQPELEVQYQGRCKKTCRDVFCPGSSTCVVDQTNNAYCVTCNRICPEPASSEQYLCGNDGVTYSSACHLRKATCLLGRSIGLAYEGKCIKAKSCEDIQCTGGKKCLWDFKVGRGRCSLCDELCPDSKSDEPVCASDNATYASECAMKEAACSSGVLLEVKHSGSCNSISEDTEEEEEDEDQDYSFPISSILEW
# Sequence of Streptavidin (Streptomyces avidinii) (P22629 whole entry, looked up): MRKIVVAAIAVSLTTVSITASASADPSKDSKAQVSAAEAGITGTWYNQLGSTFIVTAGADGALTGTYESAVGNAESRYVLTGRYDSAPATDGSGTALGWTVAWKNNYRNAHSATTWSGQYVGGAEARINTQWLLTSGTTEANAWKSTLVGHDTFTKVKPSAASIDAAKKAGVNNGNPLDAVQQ
compound,measurement,setting,value
COc1ccc(C(O)C2C=CC3C(=O)NC(=O)C3N2Nc2ccccn2)cc1 (stereo not given),composite z-score,[1],0.246
same,composite z-score,[2],0.178
same,composite z-score,[3],-0.235
same,composite z-score,[4],0.055
same,composite z-score,[5],0.198
same,composite z-score,[6],0.338
same,z-score,[7],-0.0269
same,composite z-score,Lefty1,0.513
same,composite z-score,[8],0.899
same,z-score,[9],-1.99 (inactive)
same,composite z-score,[10],0.273
same,z-score,[11],1.06 (inactive)
same,z-score,[12],-0.727 (inactive)
same,z-score,[13],-0.329 (inactive)
same,z-score,[14],-0.239 (inactive)
same,composite z-score,[15],-0.0335
same,composite z-score,[16],0.0659
same,composite z-score,Torsin-1A (Homo sapiens) [17],0.21
same,composite z-score,Torsin-1A (Homo sapiens) [18],0.353
same,composite z-score,[19],0.3
CC(C)(C)OC(=O)CC[C@@]1(C(=O)NCC(O)CO)N=C(c2ccc(OCCCO)cc2)O[C@@H]1c1ccccc1N=[N+]=[N-] (stereo not given in full),composite z-score,[1],2.37
same,composite z-score,[2],0.818
same,composite z-score,[3],0.94
same,composite z-score,[4],0.985
same,composite z-score,[5],1.43
same,composite z-score,[6],0.692
same,z-score,[7],1.18
same,composite z-score,Lefty1,-0.0052
same,composite z-score,[8],0.96
same,z-score,[9],-10.6 (active)
same,composite z-score,[10],0.849
same,z-score,[11],-0.371 (inactive)
same,z-score,[12],-1.18 (inactive)
same,z-score,[13],-0.183 (inactive)
same,z-score,[14],-0.173 (inactive)
same,composite z-score,[15],1.85
same,composite z-score,[16],0.289
same,composite z-score,Torsin-1A (Homo sapiens) [17],1.45
same,composite z-score,Torsin-1A (Homo sapiens) [18],1.76
same,composite z-score,[19],0.146
CC(C)C(CO)N1C(=O)[C@@H]2[C@H]3C(=O)OCC=C[C@H]3OC23C=CCN(C(C)C)C(=O)[C@@H]13 (stereo not given in full),composite z-score,[1],0.443
same,composite z-score,[2],-0.349
same,composite z-score,[3],0.0732
same,composite z-score,[4],-0.841
same,composite z-score,[5],0.405
same,composite z-score,[6],-0.501
same,z-score,[7],-0.654
same,composite z-score,Lefty1,0.433
same,composite z-score,[8],-0.131
same,z-score,[9],0.316 (inactive)
same,composite z-score,[10],-0.3
same,z-score,[11],-0.602 (inactive)
same,z-score,[12],-0.1 (inactive)
same,z-score,[13],-0.757 (inactive)
same,z-score,[14],-0.681 (inactive)
same,composite z-score,[15],-0.629
same,composite z-score,[16],-0.0963
same,composite z-score,Torsin-1A (Homo sapiens) [17],-0.543
same,composite z-score,Torsin-1A (Homo sapiens) [18],-0.374
same,composite z-score,[19],0.841
COCCOC(=O)N1C(=O)[C@@]2(c3cc(C#CC4=CCCCC4)ccc31)[C@H](C(=O)Nc1nc3ccccc3s1)[C@H]1C(=O)O[C@H](c3ccccc3)[C@H](c3ccccc3)N1[C@@H]2c1ccccc1OCCO,composite z-score,[1],0.772
same,composite z-score,[2],1.19
same,composite z-score,[3],2.14
same,composite z-score,[4],0.766
same,composite z-score,[5],1.38
same,composite z-score,[6],0.946
same,z-score,[7],-2.18
same,composite z-score,Lefty1,1.21
same,composite z-score,[8],0.845
same,z-score,[9],-1.88 (inactive)
same,composite z-score,[10],0.697
same,z-score,[11],-5.66 (inactive)
same,z-score,[12],-1.29 (inactive)
same,z-score,[13],-0.878 (inactive)
same,z-score,[14],-1.09 (inactive)
same,composite z-score,[15],1.19
same,composite z-score,[16],0.973
same,composite z-score,Torsin-1A (Homo sapiens) [17],0.0595
same,composite z-score,Torsin-1A (Homo sapiens) [18],0.956
same,composite z-score,[19],1.49
COCCOC(=O)N1C(=O)[C@@]2(c3cc(C#CCCO)ccc31)[C@H](c1ccc(OCCO)cc1)N1[C@H](c3ccccc3)[C@H](c3ccccc3)OC(=O)[C@H]1[C@@H]2C(=O)N1CCN(c2ncccn2)CC1,composite z-score,[1],1.05
same,composite z-score,[2],1.18
same,composite z-score,[3],0.307
same,composite z-score,[4],0.756
same,composite z-score,[5],1.3
same,composite z-score,[6],1.32
same,z-score,[7],-1.04
same,composite z-score,Lefty1,1.37
same,composite z-score,[8],0.624
same,z-score,[9],-0.836 (inactive)
same,composite z-score,[10],-0.0738
same,z-score,[11],-0.361 (inactive)
same,z-score,[12],0.97 (inactive)
same,z-score,[13],0.334 (inactive)
same,z-score,[14],0.653 (inactive)
same,composite z-score,[15],0.782
same,composite z-score,[16],0.0947
same,composite z-score,Torsin-1A (Homo sapiens) [17],0.546
same,composite z-score,Torsin-1A (Homo sapiens) [18],0.28
same,composite z-score,[19],1.43

# From PubChem BioAssay
